Data reported in PubChem BioAssay (Tox21).
Inconclusive results are not listed. A number with no mark means an inactive call. Active and inactive are the calls of the source. Calls follow the shape of the dose curve; as a rule, active = well fitted cell-killing curve with a large enough effect in the repeat runs; inconclusive = weak or mixed curves, or effect the other way; inactive = flat fitted curve, though single readings scatter. Positions of bridges follow the written chain, without caps; N, C: chain ends. Non-standard residues stand in square brackets, D forms with d. Residues, ends and D or L forms follow the SMILES beside them. hArg = N=C(N)NCCCC[C@H](N)C(=O)O; Mpa = O=C(O)CCS

Experiment: qHTS assay to identify small molecule agonists of the androgen receptor (AR) signaling pathway in the presence of an antagonist - cell viability counter screen (AID 1259379); also: nearly all actives have a fitted effect of over 25% in size
Conditions: MDA-kb2 viability, CellTiter-Fluor, 16 h; series mostly up to 92.4 µM
Description: National Center for Advancing Translational Sciences [NCATS]
NIH Chemical Genomics Center [NCGC]
U.S. Environmental Protection Agency [EPA]
National Institutes of Environmental Health Sciences [NIEHS]
National Toxicology Program [NTP]
U.S. Food and Drug Administration [FDA]
Androgen receptor (AR) is an important member of nuclear receptor family. Its signaling plays a critical role in AR-dependent prostate cancer and other androgen related diseases. Considerable attention has been given in the past decades to develop methods to study and screen for the environmental chemicals that have the potential to interfere with metabolic homeostasis, reproduction, developmental and behavioral functions. Therefore AR binding assay for screening against androgen agonists and antagonists can be used to identify potential endocrine disruptors.
MDA-kb2 cells (from ATCC, deposited by Wilson et al.) are human breast carcinoma cells that were stably transfected with a luciferase reporter gene under control of the MMTV promoter that contains response elements for both androgen receptor (AR) and glucocorticoid receptor (GR). This particular screening for measuring luciferase reporter gene activity using MDA-kb2 cells against Tox21 10K library compounds is a confirmation study on agonist mode screening in the presence of AR-antagonist compound (Nilutamide) at 3.0uM final concentration. The cytotoxicity of the compounds was tested in parallel by measuring the cell viability using CellTiter-Fluor assay system (Promega, Madison, WI) in the same wells.
Tox21 Assay Protocol Summary:
MDA-kb2 cells (cells cultured without CO2) were dispensed at 3,000 cells/well in 4uL of culture medium into white wall/solid-bottom 1536-well plates (Corning Life Sciences, Corning, NY) using a Multidrop Combi (Thermo Fisher Scientific Inc., Waltham, MA) dispenser. The assay plates were incubated at 37C and 0% CO2 for 5hr. One uL of 3.0uM (final concentration) Nilutamide or assay buffer was added using two separate tips of Flying Reagent Dispenser (FRD, Aurora Discovery, San Diego, CA). Then 23nL of compounds dissolved in DMSO at 15 concentrations and positive controls were transferred to the assay plates using a Pintool station (Wako, San Diego, CA). The assay plates were incubated at 37C and 0% CO2 for 16 hr. After 15hr incubation at 37C, 1uL/well CellTiter-Fluor reagent (Promega Corporation) was added to each well of the assay plates using FRD. After 1hr incubation at 37C and 0% CO2, the fluorescence signal was measured using a ViewLux plate reader (PerkinElmer, Shelton, CT).
% is scaled to controls: 0 for no effect and ±100 for the full control effect.

Structure (SMILES) | outcome | activity change, negative = cytotoxicity
COS(=O)(=O)O | inactive | –
C=CCSSCCC | inactive | –
C/C=C(\C)C(C)=O | inactive | –
CC(C)CCOC(=O)c1ccccc1 | inactive | –
OC[C@@H](O)C(O)[C@@H](O)CO (stereo not given in full) | inactive | –
CC(C)(C)NC[C@H](O)COc1cccc2c1CCCC2=O | inactive | –
COc1cc(/C=C/C(N)=O)cc(OC)c1OC | inactive | –
Cc1ncc([N+](=O)[O-])n1CC(C)O (stereo not given) | inactive | –
NC(=O)[C@@H]1CSSCCC(=O)N[C@@H](CCCCN=C(N)N)C(=O)NCC(=O)N[C@@H](CC(=O)O)C(=O)N[C@@H](Cc2c[nH]c3ccccc23)C(=O)N2CCC[C@H]2C(=O)N1 ([Mpa][hArg]GDWPC-NH2; disulfide 1-7) | inactive | –
ONc1ccccc1 | inactive | –
COc1nc(N)nc2nc[nH]c12 | inactive | –
O=C(CCCCC(=O)Nc1c(I)cc(I)c(C(=O)O)c1I)Nc1c(I)cc(I)c(C(=O)O)c1I | inactive | –
CN1C[C@@H]2C[C@H]1CN2c1cc2c(cc1F)c(=O)c(C(=O)O)cn2C1CC1 | – | 0.0403% [at 19 µM]
CC1=C(C(=O)O)N2C(=O)[C@@H](NC(=O)[C@H](N)c3ccccc3)[C@H]2SC1 | inactive | –
CC(C)[C@H]1CC[C@H](C)C[C@@H]1O | inactive | –
Cc1ccc(C)c([N+](=O)[O-])c1 | inactive | –
O=C(O)CSCC(=O)NC1CCSC1=O (stereo not given) | inactive | –
Cc1ccc(C(C)NC(=O)[C@@H](NC(=O)OC(C)C)C(C)C)cc1 (stereo not given in full) | inactive | –
O=C(NCN1CCOCC1)c1cnccn1 | inactive | –
C#CCN[C@@H]1CCc2ccccc21 | inactive | –

Structure (SMILES) | outcome | activity change, negative = cytotoxicity
CC(C)=CCC/C(C)=C/COC=O | inactive | –
CC(=O)CCc1ccc(OC(C)=O)cc1 | inactive | –
CCCC(=O)OCCC(C)CCC=C(C)C (stereo not given) | inactive | –
CCc1occc(=O)c1O | inactive | –
CC(=O)O[Si](C)(OC(C)=O)OC(C)=O | inactive | –
CCCCCCC1(C)CCC(=O)O1 (stereo not given) | inactive | –
C=C(C)[C@@H]1CC=C(C)CC1 | inactive | –
CC(C)=CCC[C@@](C)(O)[C@H]1CC=C(C)CC1 | inactive | –
N[C@@H](Cc1ccc(O)cc1)C(=O)O | – | 0.232% [at 8.39 µM]
Cc1ccc(N)cc1S(=O)(=O)O | inactive | –
CN(C)CCCO[C@@H]1[C@H]2OC(C)(C)O[C@H]2O[C@@H]1C(O)CO (stereo not given in full) | inactive | –
O=C[O][Al]([O]C=O)[O]C=O | inactive | –
CC1=C(O)C(=O)C(C)O1 (stereo not given) | inactive | –
CC1(C)O[C@H]2CC(=O)OC[C@]23[C@H]2CC[C@@]4(C)[C@H](c5ccoc5)OC(=O)[C@H]5O[C@]54[C@]2(C)C(=O)C[C@@H]13 | inactive | –
[O-][n+]1cccc(/C(Cl)=N/OC[C@@H](O)CN2CCCCC2)c1 | inactive | –
CC1(C)Oc2ccc(C#N)cc2[C@@H](N2CCCC2=O)[C@@H]1O | inactive | –
CC1(C)[C@H]2CC[C@](C)(C2)[C@H]1O | inactive | –
O=C(CN1CCNCC1)NC1CCCCC1 | inactive | –
CO[Si](CCCn1c(=O)n(CCC[Si](OC)(OC)OC)c(=O)n(CCC[Si](OC)(OC)OC)c1=O)(OC)OC | inactive | –
O=C(O)[C@H](O)c1ccccc1 | inactive | –
